Assay outcomes as filed in PubChem.
Pf growth 48h: inhibits P. falciparum growth in the first generation, 48 h; 310,000 tested, 5.9% active; P. falciparum luciferase growth in erythrocytes, 48 h; Potency, µM (highest dose often 28.7 µM), for inactives: at the highest dose activity change, negative = inhibition, usual class: inhibitors; AID 504832; note: % is set by controls: 0 for no effect and ±100 for the full control effect
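Cell-based growth assay: transgenic P. falciparum expressing firefly luciferase, cultured in red cells within RPMI 1640 containing 0.5% w/v Albumax, 24 mM bicarbonate and gentamycin. A drop in luciferase activity indicates inhibition.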
SARS PLpro yeast: SARS-CoV PLP inhibition in yeast; Potency, µM (doses to about 32.9 µM), inactives show at the top dose activity, positive = growth rescue, hits mostly activators; 330,000 tested, 0.19% active; S. cerevisiae expressing SARS-CoV PLpro, growth rescue; calls by dose curve; note: 0% is about no effect; nearly all actives have a fitted effect of over 55% in size
Pf growth 96h: P. falciparum growth inhibition at 96 hour, primary screen for plastid delayed-death inhibitors | P. falciparum luciferase reporter growth, 96 h | Potency, µM (titrated, usually from 28.7 µM), for the others: at the highest dose activity change, negative = inhibition, hits mostly inhibitors | 320,000 tested, 6.9% active; note: % is set by controls: 0 for no effect and ±100 for the full control effect
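Luminescence readout: decreased luciferase signal marks inhibited growth of reporter-expressing P. falciparum in infected red cells (2% hematocrit, 0.05% parasitemia final), exposed to compound two generations (96 h, 37 C, 5% CO2).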
Sm TGR block: blocks Schistosoma mansoni thioredoxin glutathione reductase | Q962Y6 | purified TGR, DTNB reduction, TNB absorbance 405 nm | Potency, µM (top dose mostly 114 µM), without a hit: at the highest dose activity change, negative = inhibition, most hits filed as inhibitors | 360,000 tested, 3% active | AID 485364; note: % is set by controls: 0 for no effect and ±100 for the full control effect; nearly all actives have a fitted effect of over 60% in size
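First, TGR (20 nM dispensed) and NADPH were mixed with compound. Second, a 15 min room-temperature incubation followed. Third, further NADPH and then DTNB were added to start the reaction. Finally, TNB absorbance was monitored kinetically.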
An asterisk follows results filed as active; ? = inconclusive; · = no result given; [ ] = remark or other dose. Only some compounds are listed: those with a hit (about 12% of all), similar ones and a draw of the others. Unless noted, calls come from the whole dose curve; as a rule, active = well fitted curve in the direction sought with a large enough effect; inconclusive = small, poorly fitted or top-dose-only effect, or another doubt; inactive = no such curve, though single readings can be large; an effect the other way counts as inactive or inconclusive. Potency is the fitted concentration of half-maximal effect.

SMILES	Pf growth 48h	SARS PLpro yeast	Pf growth 96h	Sm TGR block
Cc1ccc(C)c(-n2nnc(C(=O)Nc3ccc(Br)cc3)c2C)c1	·	·	·	6%
CC(=O)OCC1=C(C(=O)O)N2C(=O)C(NC(=O)CCn3nc(C(F)(F)F)c(Br)c3C3CC3)C2SC1 (stereo not drawn)	7%	0%	18%	22µM*
CCOc1ccc2c(c1)sc1nc(=O)n(-c3ccc(Cl)c(Cl)c3)c(=O)n12	·	·	·	5%
CC(C)c1ccc(/C=N/NC(=O)c2nnn(-c3nonc3N)c2CN(C)C2CCCCC2)cc1	2%	1%	3%	-2%
COCCNC(=O)c1ccc2c(=O)n(CCOC)c(=O)[nH]c2c1	42%	-6%	13%	11%
O=C(NC1CC2CCCC(C1)N2Cc1ccco1)NC12CC3CC(CC(C3)C1)C2 (stereo not drawn)	?	-4%	?	2%
Cc1ccc(-c2nnc(-c3ccccc3)o2)cc1	477%	-25%	?	8%
O=C(c1nn(Cc2ccccc2)c(=O)c2ccccc12)N1CCN(C/C=C/c2ccccc2)CC1	12µM*	5%	7.4µM*	29%
CCc1ccc(CN(C)C(=O)CCc2nc3ccccc3n(-c3ccc(OC)cc3)c2=O)cc1	?	-8%	13µM*	3%
Cc1ccc(S(=O)(=O)N2CCN(C(=O)CCn3nc(C)c(C)c3C)CC2)cc1C	-1%	-1%	92%	-6%
OCCC1CN(Cc2ccon2)CCN1Cc1ccccc1 (stereo not drawn)	0%	-1%	0%	?
Cc1ccc(CNC(=O)c2nn(-c3ccc(Cl)cc3)nc2CO)cc1	·	·	·	7%
COc1ccc(Cl)cc1NC(=O)c1c(NCc2ccc(C)o2)sc2c1CCCCC2	·	·	·	3.5µM*
O=C(NNc1c2ccccc2nc2ccccc12)C12CC3CC(CC(C3)C1)C2	?	-4%	13µM*	3%
Cc1nn(CCCC(=O)NCc2ccccc2)c(=O)c2nccn12	9%	3%	1µM*	1%
COc1ccc2[nH]c(C)c(CCN(Cc3cccs3)C(=S)Nc3ccc(F)cc3)c2c1	1.7µM*	-10%	2.3µM*	-7%
N=c1c2ccccc2nnn1-c1ccc(C(F)(F)F)cc1	0.29µM*	-2%	?	-4%
O=C(COC(=O)CN1C(=O)NC2(CCCC2)C1=O)NCc1ccc(Cl)cc1Cl	·	3%	·	·
CC12CCC(C(=O)NC(c3ccccc3)c3ccccc3)(OC1=O)C2(C)C (stereo not drawn)	·	4%	13µM*	17%
O=C(CCSCc1cccc(Cl)c1)NCc1ccc(F)cc1Cl	·	·	·	5%
O=C(NCc1ccccc1)c1csc(-c2cccnc2)n1	9.3µM*	-6%	31%	-4%
CCOc1ccc(/C=N/NC(=O)C(OC)c2ccccc2)cc1 (stereo not drawn)	?	4%	9.3µM*	5%
O=C(Nc1cc(-c2nc3ccccc3o2)ccc1Cl)c1sc2c([N+](=O)[O-])cccc2c1Cl	·	·	·	0%
CN(CC(=O)Nc1cc(Cl)cc(Cl)c1)Cc1cccs1	-17%	-8%	-3%	8%
Cc1ccc(N(CC(=O)Nc2ccccc2C(=O)NCc2ccco2)S(=O)(=O)c2ccccc2)cc1C	10µM*	7%	·	-15%
SMILES	Pf growth 48h	SARS PLpro yeast	Pf growth 96h	Sm TGR block
O=C(CNC(=O)c1ccc(Cl)cc1Cl)OCCCn1c(=O)[nH]c2ccccc21	8%	5%	52%	3%
O=C(NC1CCCC1)C(c1ccccn1)N(C(=O)c1csnn1)c1ccccc1Br (stereo not drawn)	6%	1%	2.1µM*	1%
O=C1c2ccccc2C(=O)N1CCCCN(C(=O)c1ccco1)c1ccc(Cl)cc1	?	-6%	4%	0%
O=C(Nc1ccccc1)N1C2CCC1CC(O)(c1cccnc1)C2 (stereo not drawn)	?	-1%	31%	15%
CCCCCCc1cc2cc(-c3nnc(-c4ccccc4O)o3)c(=O)oc2cc1O	-17%	-2%	·	6%
Cc1nc2c(-c3ccc(F)cc3)c(C)nn2c(C)c1CCC(=O)N1CCOCC1	·	-3%	?	5%
O=C(Nc1ccccc1[N+](=O)[O-])C1COc2ccccc2O1 (stereo not drawn)	133%	-4%	12µM*	-2%
O=C(NC1CCCC1)C1CC(O)CN1C(=O)Nc1ccccc1 (stereo not drawn)	32%	7%	71%	-10%
COc1cc(CCN2C(=O)c3cccc4cccc(c34)C2=O)c(S(=O)(=O)N2CCC(C)CC2)cc1OC	6.6µM*	-11%	?	-10%
CCOc1cc(/C=C2\SC(N)=NC2=O)ccc1O	0%	2%	?	-33%
COc1ccc(OC)c(NC(=O)c2c(NCc3ccc(N(C)C)cc3)sc3c2CCCC3)c1	·	·	·	22µM*
O=C1CC(Sc2nnnn2-c2ccccc2)C(=O)N1c1cccc(Cl)c1 (stereo not drawn)	-2%	-23%	?	2.8µM*
O=c1c2ccccc2n(Cc2cccc(F)c2)c(=O)n1Cc1ccccc1Cl	·	·	·	-1%
COc1ccccc1CNC(=O)COC(=O)C1=COCCO1	4%	-3%	5.2µM*	0%
CN(C)CCCN(C(=O)c1ccc(S(=O)(=O)N(C)C2CCCCC2)cc1)c1nc2ccc(F)cc2s1	?	-1%	?	-12%
CCOC(=O)C1(CCc2ccccc2)CCN(Cc2ccc(NC(C)=O)cc2)CC1	?	0%	4.1µM*	-1%
COc1ccccc1C(CNc1ccc(S(=O)(=O)N2CCCC2)cc1[N+](=O)[O-])N(C)C (stereo not drawn)	-19%	9%	?	3%
Cc1cc(N2CCC(N(C)C3CCCC3)CC2)nc2cc(O)ccc12	1.9µM*	8%	-26%	1%
Nc1ncnc2c1ncn2C1OC(C(=O)NC2CC2)C(O)C1O (stereo not drawn)	3%	·	11%	4%
CCOc1ccc(-c2c(=O)n(OCC)c3ccccc3[n+]2[O-])cc1	·	-1%	51%	-6%
Cc1ccc(S(=O)(=O)Nc2cc(C(C)C)c(O)cc2C)cc1	?	1%	?	1%
O=C(c1ccc(-c2ccc([N+](=O)[O-])cc2)o1)N1CCCCC1	296%	-23%	31%	45µM*
Cc1cc(C)n(C(=O)c2ccc(NC(=O)C3COc4ccccc4O3)cc2)n1 (stereo not drawn)	30%	·	8.3µM*	?
Cc1ccc(C(=O)NCC(=O)OCc2c(F)cccc2Cl)s1	·	-1%	·	·
O=C(NC(NNc1ccc([N+](=O)[O-])cc1)(C(F)(F)F)C(F)(F)F)c1ccc(Cl)cc1	·	-28%	?	22µM*
Cc1cccc([C@@H]2C[C@H]3CN(Cc4cccc(Cl)c4)C(=O)[C@]34CCCN24)n1	?	1%	?	28µM*
COc1ccc(OCC(=O)Nc2cc(-c3ccccc3F)nn2-c2ccccc2)cc1	·	·	·	8%
